Structures are written as SMILES. The source made the active and inactive calls. Calls come from the whole dose curve; as a rule, active = well fitted curve in the direction sought with a large enough effect; inactive = no such curve, though single readings can be large or run the other way.

Sequence of Alpha-galactosidase (Coffea arabica) (Q42656 whole entry, looked up): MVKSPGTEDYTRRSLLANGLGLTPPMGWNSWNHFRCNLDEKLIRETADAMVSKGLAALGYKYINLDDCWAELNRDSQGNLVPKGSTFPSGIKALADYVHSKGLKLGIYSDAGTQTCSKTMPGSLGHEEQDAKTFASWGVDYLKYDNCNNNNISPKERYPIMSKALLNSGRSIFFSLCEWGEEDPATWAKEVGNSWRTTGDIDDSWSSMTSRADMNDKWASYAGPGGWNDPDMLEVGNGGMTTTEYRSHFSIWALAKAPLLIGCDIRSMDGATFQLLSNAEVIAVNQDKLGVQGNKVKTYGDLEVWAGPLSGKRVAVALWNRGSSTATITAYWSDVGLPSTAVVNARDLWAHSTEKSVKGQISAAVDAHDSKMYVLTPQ

The target of this test is Alpha-galactosidase (Coffea arabica) (UniProt Q42656). The experiment in a line: Counterscreen for Glucocerebrosidase Inhibitors: qHTS Assay for Coffee Bean alpha-Galactosidase at pH 5.9 (AID 998). The settings on record: coffee bean alpha-galactosidase enzyme assay; series mostly up to 76.9 µM. From the text:
NIH Chemical Genomics Center [NCGC]
NIH Molecular Libraries Screening Centers Network [MLSCN]
PI Name: Zheng, Wei [NIH]
Alpha-galactosidase is a homodimeric glycoprotein that hydrolyzes the terminal alpha-galactosyl moieties from glycolipids and glycoproteins. Deficiency of this enzyme results in Fabry Disease with progressive accumulation of globotriaosylceramide and other glycosphingolipids in vascular endothelial cells that causes renal failure, myocardial infarction and stroke, and premature death in patients. It has reported that the improper folding and trafficking of alpha-galactosidase resulted from the genetic mutations may account for a significant numbers of Fabry patients. […] We optimized this coffee bean alpha-galactosidase assay in 1536-well plate format as a counter-screen assay for identifying the selective small molecule inhibitors of other lysosomal enzymes.
NCGC Assay Protocol Summary:
This is a fluorogenic enzyme assay with 4-Methylumbelliferyl alpha-D-galactopyranoside as the substrate and green coffee bean […] (from Sigma-Aldrich) as the enzyme preparation. Upon the hydrolysis of this fluorogenic substrate, the resulting product, […]. 4-Methyllumbelliferone, can be excited at 365 nm and emits at 440 nm which can be detected by a standard fluorescence plate reader. Data were normalized to the controls for basal activity (without enzyme) and 100% activity (with enzyme). In the AC50 values were determined from concentration-response data modeled with the standard Hill equation.
Assay buffer: 50 mM citric acid, 0.005% Tween-20, pH 5.9. (pH 5.9 is an optimal condition for this enzyme assay.)
1536-well assay protocol for the coffee bean alpha-galactosidase:
(1) Add 2 ul/well of enzyme (2 nM final)
(2) Add 23 nL compounds in DMSO solution. The final titration was 0.7 nM to 77 uM.
(3) Add 1 ul of substrate (80 uM final)
(4) Incubate at room temperature for 20 min.
(5) Add 2 ul stop solution (1M NaOH and 1M Glycine mixture, pH 10)
(6) Detect the assay plate in a ViewLux plate reader (PerkinElmer) with Ex=365 nm and Em=440nm.
Keywords: Alpha-galactosidase, Fabry Disease, pharmacological chaperone, chaperone therapy, high throughput screening, alpha-galactosidase inhibitor, MLSMR, MLSCN, NIH Roadmap, qHTS and NCGC
Background: Counterscreens check selectivity or assay interference.
Take `O=c1ccc2ccc(O)c(O)c2o1`: the compound was classed as inactive.
`CC(C)N(CCC(=O)c1ccc2ccccc2c1)Cc1ccccc1`: the result was inactive.
To `O=C(O)C1CCNCC1` belongs “inactive”.
To `O=C1CCC(c2ccc(-n3ccnc3)cc2)=NN1` belongs “inactive”.
To `O=Nc1ccc2oc(=O)ccc2c1` belongs “inactive”; to `O=c1[nH]c2ccccc2c2ccccc12`, “inactive”.
Consider `O=Nc1c(-c2c(O)[nH]c3cc(Br)ccc23)[nH]c2ccccc12`, for which the outcome was inactive.
To `O=c1c2ccccc2nc2n1CCc1c-2[nH]c2ccccc12` belongs “inactive”; to `C/C(O)=C(/C#N)C(=O)Nc1cc(Br)ccc1Br`, “inactive”.
To `C/C(=C\c1ccc(C(=O)O)cc1)c1ccc2c(c1)C(C)(C)CCC2(C)C` belongs “inactive”.
As for `NC(N)=NC(N)=Nc1ccccc1`, the entry is “inactive”; as for `COc1ccc(-n2nc(C(F)(F)F)cc2-c2ccc(Cl)cc2)cc1`, “inactive”; as for `O=C(OCCN1CCOCC1)C1(c2ccccc2)CCCCC1`, “inactive”.
For the compound `CC(C)NC[C@H](O)COc1ccc(CC(N)=O)cc1`, the outcome was inactive.
Turning to `CNC(=O)c1cc2c(cn1)[nH]c1ccccc12`, the result was inactive.
Turning to `NCCS(=O)O`, the compound was classed as inactive.
As for `CNCC[C@H](Oc1ccc(C(F)(F)F)cc1)c1ccccc1`, the entry is “inactive”; as for `COC(=O)[C@H](NC(=O)c1cc(-c2ccccc2)nc2ccccc12)c1ccccc1`, “inactive”; as for `CCCN(CC1CC1)c1nc(C)nc(Nc2c(Cl)cc(Cl)cc2Cl)c1Cl`, “inactive”.
As for `O=[N+]([O-])c1cccc2c(Br)[nH]nc12`, the entry is “inactive”; as for `O=C(O)c1ccccc1Nc1cccc(OCc2ccc3ccccc3n2)c1`, “inactive”.
For `CN=C(N)NCCC[C@H](N)C(=O)O`, the result was inactive.
To `CC(=O)[C@H]1CC[C@H]2[C@@H]3CCC4=CC(=O)CC[C@]4(C)[C@H]3CC[C@]12C` belongs “inactive”; to `N[C@@H](Cc1cnc[nH]1)C(=O)O`, “inactive”; to `CN1[C@@H]2CC[C@H]1CC(O[C@@H](c1ccccc1)c1ccc(Cl)cc1)C2` (stereo not given in full), “inactive”.
To `Cc1nc(N=Nc2ccc(S(=O)(=O)O)cc2S(=O)(=O)O)c(COP(=O)(O)O)c(C=O)c1O` belongs “inactive”; to `NCCCCNCCCN`, “inactive”.
As for `COc1ccccc1N1CCN(CCN(C(=O)c2ccc(F)cc2)c2ccccn2)CC1`, the compound was called inactive.
As for `COc1ccc(CNC(=O)/C=C\c2ccc3[nH]cc(CCN(C)C)c3c2)cc1`, the entry is “inactive”.
As for `O=c1cc(-c2ccccc2)[nH]c2nc(Cl)ccc12`, the entry is “inactive”; as for `Nc1cc(Cl)c(NC2=NCCN2)c(Cl)c1`, “inactive”.
For the compound `N[C@@]1(C(=O)O)CC[C@H](C(=O)O)C1`, the compound was classed as inactive.
Consider `NC(=NCc1ccccc1)NC(=O)c1nc(Cl)c(N)nc1N`, for which the compound was classed as inactive.
As for `O=C(Cc1ccc(Cl)c(Cl)c1)N1CCCC[C@H]1CN1CCCC1`, the entry is “inactive”; as for `N#C/C(=C\c1ccc(O)c(O)c1)C(=O)NCCc1ccccc1`, “inactive”; as for `N=C(N)c1ccc(N)cc1`, “inactive”.
For `N=c1c[n+](N2CCOCC2)[n-]o1`, the compound was classed as inactive.
Regarding `N=C(N)c1ccccc1`, the compound was classed as inactive.
As for `CC(C)NC[C@H](O)COc1cccc2[nH]ccc12`, the entry is “inactive”; as for `Fc1ccc(C(OCCCc2cnc[nH]2)c2ccc(F)cc2)cc1`, “inactive”.
